# Several values for one entry are separate records, joined by “and”; a condition that tells them apart may be missing. Equal entries are not always repeated. Records with an inconclusive call do not appear. Some structures have more than one record in an assay (separate samples or runs), and their calls can disagree. Activity calls are given as the source filed them. Calls follow the shape of the dose curve; as a rule, active = well fitted curve in the direction sought with a large enough effect; inconclusive = small, poorly fitted or top-dose-only effect, or another doubt; inactive = no such curve, though single readings can be large; an effect the other way counts as inactive or inconclusive.
# What was measured:
# [1] = Viability qHTS for spleen associated tyrosine kinase inhibitor (SYKi) naive MV4-11 cells (AID 1963823); also: nearly all actives have a fitted effect of over 40% in size
# In short: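 Viability of MV4-11 AML cells lacking prior SYK inhibitor exposure is scored by CellTiter-Glo luminescence following 72 hr compound incubation at 37 C, 5% CO2, seeded at 500 cells per well.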
# [2] = Viability qHTS for spleen associated tyrosine kinase inhibitor (SYKi) drug resistant MV4-11 cells (AID 1963824); also: nearly all actives have a fitted effect of over 35% in size
# In short: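 SYK-inhibitor-resistant MV4-11 AML cells were seeded at 500 per well onto compound and cultured 72 hours (37 °C, 5% CO2). CellTiter-Glo was then added, and after 10 min at room temperature, luminescence gave viability.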
# [3] = Quantitative highthroughput screen to assess conditional lethalithy of NOMO1 cells grown in RPMI1640 with untreated serum (RPMI+s) (AID 1963876); also: nearly all actives have a fitted effect of over 35% in size;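 as to Viability: 100% = DMSO wells and 0% = empty wells without cells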
# In short: (§1)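 Each medium arm—HPLM with 10% dialyzed FBS, or RPMI1640 with 5 mM glucose and 10% untreated or dialyzed FBS—was screened against an 11-point, 3-fold compound titration for 48 h at 37 °C, with CellTiter-Glo luminescence as endpoint.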
# [4] = Quantitative highthroughput screen to assess conditional lethalithy of NOMO1 cells grown in RPMI1640 with dialyzed fetal bovine serum (RPMI+ds) (AID 1963877); also: nearly all actives have a fitted effect of over 30% in size;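 as to Viability: series mostly up to about 46 µM; 100% = DMSO control wells and 0% = empty wells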
# In short: as §1
# [5] = Quantitative highthroughput screen to assess conditional lethalithy of NOMO1 cells grown in Human Plasma-Like Medium with dialyzed fetal bovine serum (HPLM+ds) (AID 1963878); also: nearly all actives have a fitted effect of over 35% in size;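 as to Viability: 100% = DMSO wells and 0% = empty wells on each plate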
# In short: as §1
# [6] = Quantitative highthroughput screen to assess conditional lethalithy of P12 Ichikawa cells grown in RPMI1640 with dialyzed fetal bovine serum (RPMI+ds) (AID 1963880); conditions: Potency: P12-Ichikawa viability; also: nearly all actives have a fitted effect of over 35% in size;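 as to Viability: 100% = DMSO wells and 0% = empty wells on each plate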
# In short: as §1
# [7] = Quantitative highthroughput screen to assess conditional lethalithy of SEM cells grown in Human Plasma-Like Medium with dialyzed fetal bovine serum (HPLM+ds) (AID 1963882); also: nearly all actives have a fitted effect of over 35% in size; as to Viability: series mostly up to about 46 µM
# In short: as §1
# [8] = Quantitative highthroughput screen to assess conditional lethalithy of SEM cells grown in RPMI1640 with unreated serum (RPMI+s) (AID 1963883); also: nearly all actives have a fitted effect of over 35% in size;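 as to Viability: 100% = DMSO wells and 0% = empty wells without cells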
# In short: as §1
# [9] = Quantitative highthroughput screen to assess conditional lethalithy of SEM cells grown in RPMI1640 with dialyzed fetal bovine serum (RPMI+ds) (AID 1963884); also: nearly all actives have a fitted effect of over 35% in size;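 as to Viability: series mostly up to about 46 µM; 100% = DMSO control wells and 0% = empty wells without cells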
# In short: as §1
# [10] = Cellular viability qHTS for adrenocortical cancer (ACC) cell line SW-13 (AID 1963989); conditions: SW-13 ACC cells viability, CellTiter-Glo, 48 h; activity (max response): stronger effect = lower value; also: nearly all actives have a fitted effect of over 65% in size;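 as to activity (max response): cells grown in serum-free medium with ITS supplement; % is scaled to controls: 0 for no effect and ±100 for the full control effect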
# In short: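 Luminescent ATP read-out (CellTiter-Glo, 20 min at room temperature) measured metabolically competent SW-13 cells after 48 h compound treatment. Final concentrations spanned up to 46 uM; bortezomib served as positive control.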
# [11] = Cellular viability qHTS for adrenocortical cancer (ACC) cell line NCI-H295R (AID 1963990); also: nearly all actives have a fitted effect of over 60% in size
# In short: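 IC50 and maximal efficacy derive from four-parameter logistic modelling of titration curves, with reads scaled between DMSO-only wells (0%) and doxorubicin hydrochloride (100% inhibition). Compounds spanned up to 46 uM over 48 h.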
# [12] = Quantitative highthroughput screen to assess conditional lethalithy of P12 Ichikawa cells grown in RPMI1640 with untreated serum (RPMI+s) (AID 1963881); conditions: Potency: viability; also: nearly all actives have a fitted effect of over 35% in size;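 as to Viability: series mostly up to about 46 µM; 100% = DMSO wells and 0% = empty wells without cells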
# In short: as §1
# [13] = Quantitative highthroughput screen to assess conditional lethalithy of P12 Ichikawa cells grown in Human Plasma-Like Medium with dialyzed fetal bovine serum (HPLM+ds) (AID 1963879); conditions: Potency: viability; also: nearly all actives have a fitted effect of over 35% in size
# In short: as §1
# Potency is read from the fitted curve at half-maximal effect.
SMILES,Potency [1],Potency [2],Potency [3],Potency [4],Potency [5],Potency [6],Potency [7],Potency [8],Potency [9],activity (max response) [10],Potency [11],Potency [12],Potency [10],Potency [13]
COc1ccc(-c2oc3c(CC=C(C)C)c(O)cc(O)c3c(=O)c2O)cc1,8.33 µM (active),13.2 µM (active),inactive,inactive,inactive,inactive,inactive,inactive,inactive,-11% (inactive),,,,
Nc1nc2c(ncn2COC(CO)CO)c(=O)[nH]1,inactive,inactive,26.4 µM (active),26.4 µM (active),23.5 µM (active),,23.5 µM (active),20.9 µM (active),,8.16% (inactive) and -8.2% (inactive),inactive,,,
CCN1CCN(c2ccc(Nc3cc(N(C)C(=O)Nc4c(Cl)c(OC)cc(OC)c4Cl)ncn3)cc2)CC1,2.63 µM (active),1.86 µM (active),5.26 µM (active),7.43 µM (active),3.32 µM (active),,4.18 µM (active),2.09 µM (active),2.64 µM (active),-7.03% (inactive),inactive,,,
COC(c1ccccc1)(c1ccccc1)[C@H](Oc1nc(C)cc(C)n1)C(=O)O,inactive,inactive,inactive,inactive,inactive,,,,,2.42% (inactive) and -1.06% (inactive),,,,
Cc1ccc(F)c(NC(=O)Nc2ccc(-c3cccc4[nH]nc(N)c34)cc2)c1,0.0166 µM (active),0.0231 µM (active),inactive,inactive,inactive,inactive,,10.5 µM (active),5.9 µM (active),,15.8 µM (active),inactive,22.4 µM (active),
O=C1CCCC2=C1C(c1[nH]ncc1Cl)N=C(Nc1nc3ccccc3o1)N2 (stereo unspecified),8.33 µM (active),14.6 µM (active) and 13.2 µM (active),inactive,inactive,18.7 µM (active),,inactive,,,-9.4% (inactive),inactive,,,
CNC(=O)c1nn(C)c2c1C(C)(C)Cc1cnc(Nc3ccc(N4CCN(C)CC4)cc3)nc1-2,51.7 nM (active) and 74.2 nM (active),82 nM (active) and 209 nM (active),16.6 µM (active),14.8 µM (active),8.33 µM (active),,0.264 µM (active),,0.418 µM (active),,14.1 µM (active),,5.01 µM (active),
Cn1cc(-c2ccncc2)c(-c2ccc(OCc3ccc4ccccc4n3)cc2)n1,4.11 µM (active),7.42 µM (active),inactive,inactive,inactive,8.33 µM (active),inactive,inactive,,,,,,
Oc1cc2c(cc1O)C1c3ccc(O)c(O)c3OCC1(O)C2 (stereo unspecified),16.6 µM (active),14.8 µM (active),inactive,inactive,inactive,inactive,inactive,,inactive,-7.46% (inactive),inactive,inactive,,
CC(C)(C)c1nc2c3cc[nH]c(=O)c3c3cc(F)ccc3c2[nH]1,0.411 µM (active),0.651 µM (active),5.9 µM (active),4.69 µM (active),2.09 µM (active),,,,,-16.1% (inactive),inactive,,,
Fc1ccc(CNc2ncnc3ccc(F)cc23)cc1,2.06 µM (active),1.84 µM (active),inactive,inactive,inactive,11.8 µM (active),inactive,inactive,inactive,,,,,
O=C(O)C1=CC(O)C(O)[C@H](O)C1 (stereo partly specified),inactive,inactive,inactive,inactive,inactive,,inactive,inactive,inactive,-8.83% (inactive),inactive,,,
COc1c(C)cnc(Cn2cnc3c(Cl)nc(N)nc32)c1C,0.132 µM (active),0.235 µM (active),0.743 µM (active),0.662 µM (active),0.662 µM (active),,0.372 µM (active),0.264 µM (active),0.296 µM (active),,1.78 µM (active),,2 µM (active),
C[C@H]1COC2=C1C(=O)C(=O)c1c2ccc2c1CCCC2(C)C,5.9 µM (active),5.25 µM (active),inactive,inactive,inactive,inactive,,,13.2 µM (active),-2.17% (inactive),,inactive,,
Cc1ccc(C(=O)Nc2cccc(C(F)(F)F)c2)cc1-c1ccc2nc(NCCN3CCOCC3)ncc2c1,184 nM (active) and 372 nM (active),366 nM (active) and 742 nM (active),5.9 µM (active),4.69 µM (active),4.18 µM (active),,4.69 µM (active),4.18 µM (active),4.18 µM (active),,22.4 µM (active),,14.1 µM (active),
COc1ccc2[nH]cc(CCNC(C)=O)c2c1,inactive,inactive,inactive,inactive,inactive,inactive,inactive,inactive,inactive,-5.05% (inactive) and -7.41% (inactive),inactive,,,

SMILES,Potency [1],Potency [2],Potency [3],Potency [4],Potency [5],Potency [6],Potency [7],Potency [8],Potency [9],activity (max response) [10],Potency [11],Potency [12],Potency [10],Potency [13]
Cc1cc(Nc2ncc(Cl)c(Nc3ccccc3S(=O)(=O)C(C)C)n2)c(OC(C)C)cc1C1CCNCC1,2.59 µM (active),2.31 µM (active) and 2.35 µM (active),18.6 µM (active),18.6 µM (active),13.2 µM (active),23.4 µM (active),14.8 µM (active),,16.6 µM (active),,2.24 µM (active),26.3 µM (active),15.8 µM (active),
CCOC(=O)c1ccc(C#Cc2ccc3c(c2)C(C)(C)CCS3)nc1,5.25 µM (active),3.76 µM (active),inactive,inactive,inactive,inactive,inactive,inactive,inactive,,inactive,inactive,,
Clc1ccccc1C(c1ccccc1)(c1ccccc1)n1ccnc1,5.25 µM (active),5.25 µM (active),inactive,inactive,inactive,,inactive,,,,23.1 µM (active),,16.4 µM (active),
CN1CCC(=C2c3ccccc3CC(=O)c3sccc32)CC1,26.3 µM (active),23.7 µM (active) and 20.9 µM (active),inactive,inactive,inactive,,inactive,inactive,inactive,-6.42% (inactive) and -1.59% (inactive),inactive,inactive,,
CNC(=O)[C@H](Cc1ccccc1)NC(=O)[C@H](CC(C)C)[C@H](CSc1cccs1)C(=O)NO,5.25 µM (active),2.95 µM (active),inactive,inactive,inactive,11.8 µM (active),16.6 µM (active),,14.8 µM (active),-14.2% (inactive),inactive,9.35 µM (active),,
Nc1nc(Nc2ccc(S(N)(=O)=O)cc2)nn1C(=O)c1c(F)cccc1F,1.16 µM (active) and 1.86 µM (active),1.03 µM (active) and 1.48 µM (active),16.6 µM (active),16.6 µM (active),18.7 µM (active),,8.33 µM (active),10.5 µM (active),9.35 µM (active),,15.8 µM (active),,3.55 µM (active),
O=c1cc(CN2CCOCC2)occ1OCCCCCSc1ccnc2cc(C(F)(F)F)ccc12,11.8 µM (active),9.34 µM (active),inactive,inactive,inactive,,inactive,inactive,inactive,,,,15.8 µM (active),
Cc1ccnc(NS(=O)(=O)c2ccc(NC(=O)Nc3ccc(S(=O)(=O)Nc4nccc(C)n4)cc3)cc2)n1,inactive,inactive,0.296 µM (active),0.469 µM (active),,0.332 µM (active),0.187 µM (active),0.0833 µM (active),0.105 µM (active),-24.6% (inactive),,0.469 µM (active),,0.264 µM (active)
O=C(O)c1ccc(-c2c[nH]c3ncc(-c4ccccc4)cc23)cc1C1CCCC1,1.18 µM (active),651 nM (active) and 2.35 µM (active),inactive,inactive,inactive,6.62 µM (active),,,,,inactive,,,
COc1cc2nccc(Oc3ccc(NC(=O)NC4CC4)c(Cl)c3)c2cc1C(N)=O,0.461 µM (active),1.03 µM (active),26.4 µM (active),23.5 µM (active),18.7 µM (active),20.9 µM (active),,,,3.51% (inactive),inactive,20.9 µM (active),,
O=c1c(O)c(-c2ccc(O)c(O)c2)oc2cc(O)cc(O)c12,23.7 µM (active) and inactive,inactive and 16.4 µM (active),inactive,inactive,inactive,,,,,-23.2% (inactive) and 14.3% (inactive),inactive,inactive,,
OC[C@H](Cc1ccccc1)Nc1nc(Oc2ccc3c(c2)CCC3)nc2c1ncn2Cc1ccc(-c2ccccc2)cc1,13.2 µM (active),10.5 µM (active),inactive,inactive,inactive,,,inactive,inactive,-12.9% (inactive),,inactive,,
C[C@](N)(Cc1ccc(O)c(O)c1)C(=O)O,inactive,inactive and 16.6 µM (active),inactive,inactive,inactive,inactive,26.4 µM (active),23.5 µM (active),23.5 µM (active),12% (inactive) and -6.33% (inactive),inactive,,,
Cc1cnc(Nc2cccc(CN3CCOCC3)c2)nc1Nc1cccc(S(=O)(=O)NC(C)(C)C)c1,0.0934 µM (active),0.186 µM (active),inactive,inactive,inactive,,,,,-8.11% (inactive),inactive,inactive,,
N#Cc1ccnc(Nc2cc(C3CCN(C4COC4)CC3)cc(N3CCC(F)(F)C3)n2)c1,1.16 µM (active) and 118 nM (active),2.06 µM (active) and 235 nM (active),13.2 µM (active),13.2 µM (active),14.8 µM (active),,,13.2 µM (active),9.33 µM (active),,10 µM (active),,15.8 µM (active),
